# Data reported in PMC7862700, “An all-to-all approach to the identification of sequence-specific readers for epigenetic DNA modifications on cytosine”.
# Key:
# Assay in all cases: DAPPL (digital affinity profiling via proximity ligation, sequencing); 10 mM Tris-HCl pH 7.5, 50 mM NaCl, 1 mM DTT, 4% glycerol, room temperature, 30 min; GST-TFs on glutathione beads, 16-mer random dsDNA library, 0.1% formaldehyde crosslink after washing; high values mean tight binding
# FLI1 = molecular target: T1, FLI1 (Homo sapiens, UniProt Q01543 1-452); settings: protein: recombinant; tags: N-terminal GST; dsDNA, one strand shown
# T1 sequence: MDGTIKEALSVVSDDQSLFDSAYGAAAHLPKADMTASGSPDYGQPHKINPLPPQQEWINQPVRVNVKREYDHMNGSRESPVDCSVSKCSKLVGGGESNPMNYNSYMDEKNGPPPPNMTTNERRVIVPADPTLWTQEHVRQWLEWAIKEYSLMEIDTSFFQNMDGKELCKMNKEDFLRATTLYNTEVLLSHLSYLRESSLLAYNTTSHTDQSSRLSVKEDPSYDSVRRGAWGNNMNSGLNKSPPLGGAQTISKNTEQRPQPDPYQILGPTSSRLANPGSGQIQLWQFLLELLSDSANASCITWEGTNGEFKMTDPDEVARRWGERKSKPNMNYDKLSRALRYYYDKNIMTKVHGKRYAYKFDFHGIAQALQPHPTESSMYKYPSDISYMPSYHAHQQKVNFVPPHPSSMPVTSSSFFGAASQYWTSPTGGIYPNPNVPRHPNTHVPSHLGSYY
# In short: (§1)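 The binding signal reported is, for every hexamer, its read frequency for a factor over its read frequency for the tag-only sample. Reads came from pools of yeast-expressed, GST-fused human transcription factors on glutathione beads, barcoded with DNA and mixed with that sample, which were incubated with 200 nmole of a random double-stranded 16-mer DNA library in Tris/NaCl/DTT/glycerol buffer at room temperature for 30 min. After washing, the pools were crosslinked with 0.1% formaldehyde, proximity-ligated with BsaI/T4 ligase for 1 h at 37 °C, PCR-amplified and sequenced on an Illumina NextSeq500.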
# ELK1 = molecular target: T2, ELK1 (Homo sapiens, UniProt P19419 1-428); settings: protein: recombinant; tags: N-terminal GST; dsDNA, one strand shown
# T2 sequence: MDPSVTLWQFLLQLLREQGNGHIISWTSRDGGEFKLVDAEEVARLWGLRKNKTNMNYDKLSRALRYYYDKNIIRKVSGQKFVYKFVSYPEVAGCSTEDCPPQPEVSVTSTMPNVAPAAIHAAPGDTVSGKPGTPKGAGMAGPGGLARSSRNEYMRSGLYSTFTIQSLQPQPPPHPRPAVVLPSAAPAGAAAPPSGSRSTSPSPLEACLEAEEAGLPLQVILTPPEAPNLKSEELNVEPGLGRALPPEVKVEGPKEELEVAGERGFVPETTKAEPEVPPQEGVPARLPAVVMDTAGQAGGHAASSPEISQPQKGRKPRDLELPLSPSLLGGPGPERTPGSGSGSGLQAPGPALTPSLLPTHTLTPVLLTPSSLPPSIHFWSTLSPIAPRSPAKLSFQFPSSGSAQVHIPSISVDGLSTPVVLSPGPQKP
# In short: as §1
# GABPA = molecular target: T3, GABPA (Homo sapiens, UniProt Q06546 1-454); settings: protein: recombinant; tags: N-terminal GST; dsDNA, one strand shown
# T3 sequence: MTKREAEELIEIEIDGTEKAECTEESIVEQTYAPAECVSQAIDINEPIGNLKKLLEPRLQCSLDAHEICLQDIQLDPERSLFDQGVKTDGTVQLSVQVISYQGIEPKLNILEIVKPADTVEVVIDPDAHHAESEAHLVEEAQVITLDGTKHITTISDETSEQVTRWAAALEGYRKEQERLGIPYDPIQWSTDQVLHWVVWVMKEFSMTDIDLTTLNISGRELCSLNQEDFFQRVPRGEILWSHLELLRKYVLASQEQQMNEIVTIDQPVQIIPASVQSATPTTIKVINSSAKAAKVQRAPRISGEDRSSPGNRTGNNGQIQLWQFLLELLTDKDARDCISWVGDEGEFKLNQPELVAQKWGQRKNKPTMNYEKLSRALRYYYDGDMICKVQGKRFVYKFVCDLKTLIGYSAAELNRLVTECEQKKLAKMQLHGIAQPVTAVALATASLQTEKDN
# In short: as §1
# ERG = molecular target: T4, ERG (Homo sapiens, UniProt P11308 1-479); settings: protein: recombinant; tags: N-terminal GST; dsDNA, one strand shown
# T4 sequence: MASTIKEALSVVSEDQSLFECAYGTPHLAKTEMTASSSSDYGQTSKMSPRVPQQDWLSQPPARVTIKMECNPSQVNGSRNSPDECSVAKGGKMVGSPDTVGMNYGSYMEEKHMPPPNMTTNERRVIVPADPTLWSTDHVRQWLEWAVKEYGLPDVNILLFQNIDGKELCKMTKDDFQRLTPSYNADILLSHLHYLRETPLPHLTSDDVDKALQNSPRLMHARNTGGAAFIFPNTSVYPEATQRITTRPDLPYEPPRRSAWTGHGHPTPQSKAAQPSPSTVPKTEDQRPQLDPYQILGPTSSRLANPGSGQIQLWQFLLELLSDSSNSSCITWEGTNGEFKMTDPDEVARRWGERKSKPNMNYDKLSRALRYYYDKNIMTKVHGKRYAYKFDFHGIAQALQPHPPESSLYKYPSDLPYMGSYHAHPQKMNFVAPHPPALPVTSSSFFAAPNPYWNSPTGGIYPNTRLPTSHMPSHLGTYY
# In short: as §1
# ELF1 = ELF1 (Homo sapiens, UniProt P32519 1-619); settings: protein: recombinant; tags: N-terminal GST; dsDNA, one strand shown
# ELF1, sequence (P32519 whole entry): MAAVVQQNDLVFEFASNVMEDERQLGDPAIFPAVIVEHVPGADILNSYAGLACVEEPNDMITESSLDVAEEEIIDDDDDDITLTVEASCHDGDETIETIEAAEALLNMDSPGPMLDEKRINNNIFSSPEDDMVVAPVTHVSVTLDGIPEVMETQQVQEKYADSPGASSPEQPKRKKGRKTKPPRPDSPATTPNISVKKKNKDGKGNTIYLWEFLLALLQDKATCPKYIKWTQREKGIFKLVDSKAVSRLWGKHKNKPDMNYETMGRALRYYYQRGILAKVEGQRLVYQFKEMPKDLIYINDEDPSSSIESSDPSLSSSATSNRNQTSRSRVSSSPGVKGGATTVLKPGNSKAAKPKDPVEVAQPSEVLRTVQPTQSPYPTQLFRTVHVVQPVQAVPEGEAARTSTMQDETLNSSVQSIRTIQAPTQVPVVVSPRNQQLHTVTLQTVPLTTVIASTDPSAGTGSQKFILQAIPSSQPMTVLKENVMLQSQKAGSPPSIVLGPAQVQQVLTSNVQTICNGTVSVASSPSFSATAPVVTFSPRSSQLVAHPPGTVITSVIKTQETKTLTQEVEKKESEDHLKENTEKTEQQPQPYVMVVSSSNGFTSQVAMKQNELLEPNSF
# In short: as §1
# EHF = molecular target: T5, EHF (Homo sapiens, UniProt Q9NZC4 1-300); settings: protein: recombinant; tags: N-terminal GST; dsDNA, one strand shown
# T5 sequence: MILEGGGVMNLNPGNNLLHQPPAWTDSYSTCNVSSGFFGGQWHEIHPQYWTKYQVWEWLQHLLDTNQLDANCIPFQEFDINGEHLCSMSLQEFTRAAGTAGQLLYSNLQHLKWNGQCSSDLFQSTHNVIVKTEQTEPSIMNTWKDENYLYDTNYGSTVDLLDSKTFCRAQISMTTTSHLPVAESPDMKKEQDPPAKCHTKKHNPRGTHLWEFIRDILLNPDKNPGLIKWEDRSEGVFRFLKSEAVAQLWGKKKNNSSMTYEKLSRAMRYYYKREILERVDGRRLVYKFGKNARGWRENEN
# In short: as §1
# SPI1 = SPI1 (Homo sapiens, UniProt P17947 1-270); settings: protein: recombinant; tags: N-terminal GST; dsDNA, one strand shown
# In short: as §1
# SPIB = SPIB (Homo sapiens, UniProt Q01892 1-262); settings: protein: recombinant; tags: N-terminal GST; dsDNA, one strand shown
# SPIB, sequence (Q01892 whole entry): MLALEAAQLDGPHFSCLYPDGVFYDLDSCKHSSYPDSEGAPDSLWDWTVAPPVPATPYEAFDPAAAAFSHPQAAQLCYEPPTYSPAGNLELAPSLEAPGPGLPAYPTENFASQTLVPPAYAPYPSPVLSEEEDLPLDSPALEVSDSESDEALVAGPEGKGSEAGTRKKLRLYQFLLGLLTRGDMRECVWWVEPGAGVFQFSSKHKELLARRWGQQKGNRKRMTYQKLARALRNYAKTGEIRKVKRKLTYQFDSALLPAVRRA
# In short: as §1
# ELK3 = molecular target: T6, ELK3 (Homo sapiens, UniProt P41970 1-407); settings: protein: recombinant; tags: N-terminal GST; dsDNA, one strand shown
# T6 sequence: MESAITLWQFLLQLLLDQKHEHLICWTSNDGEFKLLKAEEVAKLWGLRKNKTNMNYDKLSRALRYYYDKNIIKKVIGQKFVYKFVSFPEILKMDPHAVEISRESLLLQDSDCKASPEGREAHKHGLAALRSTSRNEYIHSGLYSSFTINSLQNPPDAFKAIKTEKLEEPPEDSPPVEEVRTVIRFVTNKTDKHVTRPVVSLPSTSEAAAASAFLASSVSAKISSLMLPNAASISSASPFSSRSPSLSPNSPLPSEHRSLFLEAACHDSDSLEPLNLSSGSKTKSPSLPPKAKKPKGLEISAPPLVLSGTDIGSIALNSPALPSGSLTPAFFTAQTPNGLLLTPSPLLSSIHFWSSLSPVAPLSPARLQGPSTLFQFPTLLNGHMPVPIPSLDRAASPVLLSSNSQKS
# In short: as §1
# ETV5 = ETV5 (Homo sapiens, UniProt P41161 1-510); settings: protein: recombinant; tags: N-terminal GST; dsDNA, one strand shown
# ETV5, sequence (P41161 whole entry): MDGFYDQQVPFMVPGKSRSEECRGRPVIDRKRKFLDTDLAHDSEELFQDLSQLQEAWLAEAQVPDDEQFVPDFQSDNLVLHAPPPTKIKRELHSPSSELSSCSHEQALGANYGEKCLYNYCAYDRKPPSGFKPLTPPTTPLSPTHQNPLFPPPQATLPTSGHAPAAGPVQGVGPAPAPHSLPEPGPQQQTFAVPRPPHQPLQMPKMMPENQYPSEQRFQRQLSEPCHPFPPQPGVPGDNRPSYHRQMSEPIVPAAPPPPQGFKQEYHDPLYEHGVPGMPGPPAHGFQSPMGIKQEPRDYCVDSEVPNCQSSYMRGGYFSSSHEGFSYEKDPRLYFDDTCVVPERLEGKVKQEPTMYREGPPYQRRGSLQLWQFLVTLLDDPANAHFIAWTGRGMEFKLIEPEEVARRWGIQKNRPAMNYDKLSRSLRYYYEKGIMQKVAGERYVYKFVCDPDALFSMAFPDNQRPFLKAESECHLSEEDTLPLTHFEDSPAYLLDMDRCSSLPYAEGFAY
# In short: as §1
# HSF1 = HSF1 (Homo sapiens, UniProt Q00613 1-529); settings: protein: recombinant; tags: N-terminal GST; chain copies: 3; dsDNA, one strand shown
# HSF1, sequence (Q00613 whole entry): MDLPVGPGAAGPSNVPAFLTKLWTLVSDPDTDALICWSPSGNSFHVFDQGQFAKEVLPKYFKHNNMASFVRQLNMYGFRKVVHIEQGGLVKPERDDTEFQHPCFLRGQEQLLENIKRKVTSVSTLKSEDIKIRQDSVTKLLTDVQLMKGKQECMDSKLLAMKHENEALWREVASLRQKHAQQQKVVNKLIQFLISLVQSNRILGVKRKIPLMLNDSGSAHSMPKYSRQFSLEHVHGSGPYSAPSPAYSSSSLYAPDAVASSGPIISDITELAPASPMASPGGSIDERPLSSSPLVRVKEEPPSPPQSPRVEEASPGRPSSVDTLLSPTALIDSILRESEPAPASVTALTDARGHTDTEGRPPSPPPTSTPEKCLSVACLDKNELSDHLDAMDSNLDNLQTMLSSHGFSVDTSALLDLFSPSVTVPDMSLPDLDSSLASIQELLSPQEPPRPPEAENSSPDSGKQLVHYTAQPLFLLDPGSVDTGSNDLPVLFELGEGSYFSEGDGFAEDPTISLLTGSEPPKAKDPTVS
# In short: as §1
# SPIC = molecular target: T7, SPIC (Homo sapiens, UniProt Q8N5J4 1-248); settings: protein: recombinant; tags: N-terminal GST; dsDNA, one strand shown
# T7 sequence: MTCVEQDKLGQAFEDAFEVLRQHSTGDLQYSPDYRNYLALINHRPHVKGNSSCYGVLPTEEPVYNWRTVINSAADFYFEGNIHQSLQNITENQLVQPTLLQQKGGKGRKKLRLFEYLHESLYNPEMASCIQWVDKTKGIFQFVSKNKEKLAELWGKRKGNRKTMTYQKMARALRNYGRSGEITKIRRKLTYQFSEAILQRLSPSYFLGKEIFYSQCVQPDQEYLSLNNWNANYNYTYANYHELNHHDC
# In short: as §1
# ELF4 = ELF4 (Homo sapiens, UniProt Q99607 1-663); settings: protein: recombinant; tags: N-terminal GST; dsDNA, one strand shown
# ELF4, sequence (Q99607 whole entry): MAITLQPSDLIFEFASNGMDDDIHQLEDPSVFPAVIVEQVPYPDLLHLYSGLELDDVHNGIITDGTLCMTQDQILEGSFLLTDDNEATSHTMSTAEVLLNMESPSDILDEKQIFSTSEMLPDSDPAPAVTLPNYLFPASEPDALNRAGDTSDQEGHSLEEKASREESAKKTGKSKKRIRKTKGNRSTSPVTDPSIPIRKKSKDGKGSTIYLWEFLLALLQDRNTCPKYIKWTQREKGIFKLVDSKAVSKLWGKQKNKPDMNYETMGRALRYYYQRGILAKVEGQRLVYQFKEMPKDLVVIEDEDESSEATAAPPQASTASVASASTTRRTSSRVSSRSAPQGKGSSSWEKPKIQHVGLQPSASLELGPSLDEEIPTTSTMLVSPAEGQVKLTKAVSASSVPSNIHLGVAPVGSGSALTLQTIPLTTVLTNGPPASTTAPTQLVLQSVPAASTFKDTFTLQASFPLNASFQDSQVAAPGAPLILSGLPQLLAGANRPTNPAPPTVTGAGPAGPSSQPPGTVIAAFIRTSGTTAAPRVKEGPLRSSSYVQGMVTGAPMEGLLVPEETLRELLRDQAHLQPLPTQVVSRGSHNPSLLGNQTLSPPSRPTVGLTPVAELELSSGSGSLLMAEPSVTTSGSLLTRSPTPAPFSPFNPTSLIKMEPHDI
# In short: as §1
# ELK4 = molecular target: T8, ELK4 (Homo sapiens, UniProt P28324-2 1-405); settings: protein: recombinant; tags: N-terminal GST; dsDNA, one strand shown
# T8 sequence: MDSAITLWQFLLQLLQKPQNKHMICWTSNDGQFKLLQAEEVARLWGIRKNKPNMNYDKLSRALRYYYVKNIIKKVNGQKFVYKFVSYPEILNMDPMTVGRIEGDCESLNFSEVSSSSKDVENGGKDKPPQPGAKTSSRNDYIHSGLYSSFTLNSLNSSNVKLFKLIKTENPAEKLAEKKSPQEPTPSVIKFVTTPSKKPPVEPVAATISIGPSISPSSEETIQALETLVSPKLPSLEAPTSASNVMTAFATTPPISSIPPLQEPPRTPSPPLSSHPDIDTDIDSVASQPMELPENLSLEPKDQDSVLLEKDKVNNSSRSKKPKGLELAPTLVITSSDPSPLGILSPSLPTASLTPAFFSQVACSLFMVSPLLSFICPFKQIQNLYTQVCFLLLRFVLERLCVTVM
# In short: as §1
# ETV2 = molecular target: T9, ETV2 (Homo sapiens, UniProt O00321 1-342); settings: protein: recombinant; tags: N-terminal GST; dsDNA, one strand shown
# T9 sequence: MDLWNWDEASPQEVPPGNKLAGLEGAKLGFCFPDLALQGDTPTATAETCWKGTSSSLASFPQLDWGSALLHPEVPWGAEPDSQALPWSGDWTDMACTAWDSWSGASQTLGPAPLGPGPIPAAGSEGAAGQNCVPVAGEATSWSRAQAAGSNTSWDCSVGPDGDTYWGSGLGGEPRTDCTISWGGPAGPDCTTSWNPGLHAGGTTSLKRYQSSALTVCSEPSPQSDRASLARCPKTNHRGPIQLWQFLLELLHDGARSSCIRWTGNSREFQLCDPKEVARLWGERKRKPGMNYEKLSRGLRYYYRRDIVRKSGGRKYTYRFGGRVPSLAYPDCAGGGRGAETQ
# In short: as §1
# CRX = CRX (Homo sapiens, UniProt O43186 1-299); settings: protein: recombinant; tags: N-terminal GST; dsDNA, one strand shown
# CRX, sequence (O43186 whole entry): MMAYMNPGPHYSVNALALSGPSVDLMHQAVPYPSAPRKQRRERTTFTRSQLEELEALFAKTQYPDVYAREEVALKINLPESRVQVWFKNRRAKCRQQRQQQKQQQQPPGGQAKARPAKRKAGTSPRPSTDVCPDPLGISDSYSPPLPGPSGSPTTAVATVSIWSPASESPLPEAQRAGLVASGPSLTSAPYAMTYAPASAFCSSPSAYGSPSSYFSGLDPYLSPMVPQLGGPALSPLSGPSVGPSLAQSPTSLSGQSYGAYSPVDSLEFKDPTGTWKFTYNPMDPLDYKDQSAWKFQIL
# In short: as §1
# ETV1 = ETV1 (Homo sapiens, UniProt P50549 1-477); settings: protein: recombinant; tags: N-terminal GST; dsDNA, one strand shown
# ETV1, sequence (P50549 whole entry): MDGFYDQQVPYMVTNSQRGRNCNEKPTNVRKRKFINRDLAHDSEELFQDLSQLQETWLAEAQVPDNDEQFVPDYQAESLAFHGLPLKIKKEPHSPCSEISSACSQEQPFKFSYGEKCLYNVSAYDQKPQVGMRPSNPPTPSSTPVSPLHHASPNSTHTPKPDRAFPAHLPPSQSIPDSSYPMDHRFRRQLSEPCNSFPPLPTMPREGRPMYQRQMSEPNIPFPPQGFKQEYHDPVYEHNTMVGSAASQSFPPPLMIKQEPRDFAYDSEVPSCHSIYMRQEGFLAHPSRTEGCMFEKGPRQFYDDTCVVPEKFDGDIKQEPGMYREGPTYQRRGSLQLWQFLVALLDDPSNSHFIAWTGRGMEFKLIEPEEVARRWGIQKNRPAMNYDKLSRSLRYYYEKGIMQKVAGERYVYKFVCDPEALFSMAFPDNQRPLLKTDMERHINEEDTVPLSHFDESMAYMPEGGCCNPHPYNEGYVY
# In short: as §1
sequence,measurement,setting,value
TTGAAC,binding signal,FLI1,"1.13 fold enrichment (6-mer frequency, TF over GST control)"
same,binding signal,ELK1,"1.1 fold enrichment (6-mer frequency, TF over GST control)"
same,binding signal,GABPA,"1.08 fold enrichment (6-mer frequency, TF over GST control)"
same,binding signal,ERG,"1.01 fold enrichment (6-mer frequency, TF over GST control)"
same,binding signal,ELF1,"1.15 fold enrichment (6-mer frequency, TF over GST control)"
same,binding signal,EHF,"1.11 fold enrichment (6-mer frequency, TF over GST control)"
same,binding signal,SPI1,"1.04 fold enrichment (6-mer frequency, TF over GST control)"
same,binding signal,SPIB,"1.12 fold enrichment (6-mer frequency, TF over GST control)"
same,binding signal,ELK3,"1.12 fold enrichment (6-mer frequency, TF over GST control)"
same,binding signal,ETV5,"1.05 fold enrichment (6-mer frequency, TF over GST control)"
same,binding signal,HSF1,"1.02 fold enrichment (6-mer frequency, TF over GST control)"
same,binding signal,SPIC,"1.06 fold enrichment (6-mer frequency, TF over GST control)"
same,binding signal,ELF4,"1.12 fold enrichment (6-mer frequency, TF over GST control)"
same,binding signal,ELK4,"1.32 fold enrichment (6-mer frequency, TF over GST control)"
same,binding signal,ETV2,"1.27 fold enrichment (6-mer frequency, TF over GST control)"
same,binding signal,CRX,"1.03 fold enrichment (6-mer frequency, TF over GST control)"
same,binding signal,ETV1,"1.08 fold enrichment (6-mer frequency, TF over GST control)"
